Screens as filed in PubChem.
SRC2 TRFRET art = flags TR-FRET format artefacts in PPARgamma SRC-2 recruitment agonist screen; TR-FRET artefact counter-screen; hits give high values; actives 0.4% (n = 200,000); TR-FRET ratio at 8 µM
SRC1 TRFRET art = TR-FRET artefact, counter-screen to PPARgamma/SRC-1 agonist assay. TR-FRET detection artefact counter-screen, emission ratio; hits give high values. TR-FRET ratio at 8 µM. actives 0.34% (n = 99,000); in the data active = TR-FRET ratio above about 2300
PPARg SRC-1 ag = promotes SRC-1 coactivator recruitment by human PPARgamma; PPARgamma-SRC-1 coactivator recruitment biochemical assay; activation, % at 8 µM; actives 0.41% (n = 200,000); AID 631; P37231; in the data active = activation above about 19%;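 also: 0% = DMSO and 100% = reference agonist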
Target sequence (P37231 whole entry, looked up): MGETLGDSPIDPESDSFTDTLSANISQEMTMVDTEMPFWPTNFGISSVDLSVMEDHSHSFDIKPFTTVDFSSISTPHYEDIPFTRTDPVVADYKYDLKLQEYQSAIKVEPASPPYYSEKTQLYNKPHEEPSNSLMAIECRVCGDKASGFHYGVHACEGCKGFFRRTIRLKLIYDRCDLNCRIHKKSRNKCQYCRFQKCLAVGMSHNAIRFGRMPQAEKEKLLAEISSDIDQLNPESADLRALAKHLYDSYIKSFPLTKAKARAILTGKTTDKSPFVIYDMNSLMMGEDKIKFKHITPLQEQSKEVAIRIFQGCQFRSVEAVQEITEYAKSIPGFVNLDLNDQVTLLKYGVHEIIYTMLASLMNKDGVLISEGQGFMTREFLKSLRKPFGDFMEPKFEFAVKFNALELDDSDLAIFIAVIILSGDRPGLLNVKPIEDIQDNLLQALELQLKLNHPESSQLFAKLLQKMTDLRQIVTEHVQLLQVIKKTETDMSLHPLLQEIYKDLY
PPARg SRC-2 ag = PPARgamma-driven SRC-2 recruitment agonism; P37231; PPARgamma LBD-SRC-2 recruitment, biochemical; activation, % at 8 µM; actives 0.34% (n = 200,000); AID 1032; in the data active = activation above about 22%;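 also: 0% = vehicle and 100% = reference agonist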
SRC3 TRFRET art = TR-FRET artefact, counter-screen to PPARgamma/SRC-3 agonist assay; PPARgamma/SRC-3 format; hits give high values; actives 0.39% (n = 99,000); TR-FRET ratio at 8 µM; AID 1048
PPARg SRC-3 ag = PPARgamma-driven SRC-3 recruitment agonism. P37231. biochemical PPARgamma/SRC-3 coactivator recruitment assay. activation, % at 8 µM. actives 0.26% (n = 200,000). AID 731; in the data active = activation above about 23%;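 also: 0% = DMSO and 100% = reference agonist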
Active calls of the source: *; · = no result shown. An excerpt weighted towards active compounds, which were near 0.9% of everything screened. Rule as the data show it, unless noted: active = TR-FRET ratio above about 2000; inactive = the rest.

SMILES	SRC2 TRFRET art	SRC1 TRFRET art	PPARg SRC-1 ag	PPARg SRC-2 ag	SRC3 TRFRET art	PPARg SRC-3 ag
COc1ccc(NC(=O)CSc2c3c(nc4cc(Cl)ccc24)CCCC3)cc1OC	1586	1955	-0.2	2.4	1721	6.1
CC1CCN(S(=O)(=O)c2ccc3c(c2)oc(=O)n3CC(=O)N2c3ccccc3CC2C)CC1 (configuration not stated)	2000*	·	9.7	16.4	·	8.9
Cc1ccc2nc(-c3ccc(NC(=S)NCCC(C)C)cc3)sc2c1	1682	·	14.2	41.3*	·	21.4
O=c1[nH]n(-c2ccccn2)c(=O)c2ccccc12	1735	·	-1.1	-2.1	·	-5.8
COc1ccc(COc2cc(-c3cccc(OC)c3)nc3ccc(NC(=O)C(C)C)cc23)cc1	1345	1514	-1.8	3.1	1482	-1.4
Cc1cc(C)c2[nH]c(=O)c(CN(Cc3ccc4c(c3)OCO4)Cc3nnnn3C3CCCC3)cc2c1	1570	·	-7.0	-8.6	·	-14.5
CCOC(=O)c1ccc(N2CSC3=C(C#N)C(c4cccs4)CC(=O)N3C2)cc1 (configuration not stated)	2211*	·	7.1	19.9	·	18.8
Cc1cc(SCC(=O)Nc2cccc(S(=O)(=O)N3CCOCC3)c2)nc2ccccc12	1663	2263	0.8	-3.9	2197*	2.8
CCC(NC(=O)CCl)c1ccc(C)cc1 (configuration not stated)	1589	1763	4.2	-1.8	1613	4.2
O=C(c1ccc(Br)cc1)c1sc(N2CCOCC2)nc1-c1ccccc1	1756	2046	14.9	14.6	2783*	10.5
c1ccc(CSc2ncnc3c2oc2ccccc23)cc1	2898*	·	59.3*	62.0*	·	84.4*
CN(C)CCCN(C(=O)c1ccc(N2C(=O)CCC2=O)cc1)c1nc2c(F)cccc2s1	1737	2031	21.8*	7.3	1580	1.6
Cc1ccc(-c2nnc(NCc3nc4ccccc4[nH]3)c3ccccc23)cc1S(=O)(=O)N1CCCCC1	1948	2094	5.2	5.1	2547*	0.1
Cc1ccccc1OCc1nc2ccccc2[nH]1	1505	1770	3.2	1.9	1739	-0.8
CCCCNC(=S)Nc1ccc(-c2nc3ccc(C)cc3s2)cc1	1744	1999	3.0	14.7	1753	2.1
CCOc1ccccc1Nc1nnc(SCC(=O)Nc2nc(-c3ccc(OC)cc3)cs2)s1	2038*	2149	5.6	6.6	1775	6.5
COc1cc(C#N)c(NC(=S)N2CCOCC2)cc1OC	2021*	2063	17.3	11.8	1717	5.9
COc1ccccc1NC(=O)C1=C(C)NC(SCC(=O)c2ccccc2)=C(C#N)C1c1ccco1 (configuration not stated)	2496*	·	17.5	16.4	·	19.7
COC(=O)c1ccc2c(c1)NC(=O)C(N1CCCC1)S2 (configuration not stated)	1526	·	0.0	4.3	·	1.2
CCOC(=O)c1sc2nc3c(SCC(=O)O)cc(C(=O)c4ccccc4O)cn3c(=O)c2c1C	1647	1804	1.7	4.1	1620	2.5
N#Cc1ccc(/C=N/N=C(N)N)cc1	1780	·	2.6	7.5	·	25.8*
O=C(NC(=S)Nc1ccccc1O)c1ccccc1Cl	1509	1963	9.4	2.3	1659	3.9
Cc1cc(=O)oc2cc(OCc3ccc(C(=O)OCC(=O)Nc4ccccc4OC(F)F)cc3)ccc12	1640	1743	0.7	10.9	1600	-0.2
COc1ccccc1Cn1c(=O)c2ccccc2n2c(SCc3csc(C)n3)nnc12	1535	1673	-1.6	1.9	1479	-1.3
C=CCN1C(=O)SC(Cc2cccc(OC)c2O)C1=O (configuration not stated)	1446	1895	9.4	-2.5	1351	0.8
SMILES	SRC2 TRFRET art	SRC1 TRFRET art	PPARg SRC-1 ag	PPARg SRC-2 ag	SRC3 TRFRET art	PPARg SRC-3 ag
O=C(CSc1nnnn1Cc1ccccc1)NCC(=O)c1ccccc1	1643	·	5.8	22.7*	·	8.6
CCOC(=O)c1sc2nc(CC(=O)OC)nc(NCc3ccco3)c2c1C	1592	·	0.3	6.1	·	-3.7
Cc1c(-c2ccccc2)sc2nc[nH]c(=S)c12	1886	2247	10.4	6.1	2134*	9.5
Cc1cnc(NC(=O)c2ccncc2)s1	1181	1821	-4.9	-1.6	1433	-1.5
Cc1cccc(CN2CCN(CC(=O)NCCCN3CCN(c4ccc(F)cc4)CC3)C2=O)c1	1486	·	1.5	15.3	·	4.6
COc1cc(/C=C/C(=O)OCC(=O)c2c[nH]c3ccccc23)ccc1OC(F)F	1677	1978	7.7	7.4	1747	4.2
O=C(COC(=O)c1ccc(Cl)c(S(=O)(=O)N2CCc3ccccc3C2)c1)Nc1ncc(Cl)cc1Cl	1932	2306	8.8	-1.2	2156*	8.9
Cc1cc2nnc(SCC(=O)Nc3cc(S(=O)(=O)N4CCOCC4)ccc3Cl)n2c2ccccc12	1718	1864	3.9	4.9	2297*	2.5
Cc1ccc(-c2csc3ncnc(Sc4nnc(CN5CCCCCC5=O)o4)c23)cc1	1669	·	4.6	3.6	·	-6.3
CON(C)S(=O)(=O)c1ccc2c(c1)N(Cc1ccc(C)cc1)C(=O)C1CCCN21 (configuration not stated)	1753	2187	1.2	4.6	2052*	5.9
Clc1ccc(-c2ccnc(-n3cccc3)n2)s1	1522	1910	0.5	7.4	1708	6.2
CN1CCN(CC(=O)Nc2cc(N(C)C)nc3ccccc23)CC1	1697	1749	6.3	1.8	1565	2.6
COc1ccc2sc3c(=O)[nH]c4ccccc4c3c2c1	1611	·	144.7*	1.5	·	7.5
Cc1ccc(S(=O)(=O)n2[nH]c(=O)c(CCO)c2C)cc1	1486	1864	6.4	-6.1	1527	-0.6
Cc1cccc(Nc2nnc(SCC(=O)c3ccc(Br)s3)s2)c1C	1770	2122	12.6	15.8	2057*	6.5
O=C(C[n+]1ccccc1)N/N=C/c1ccc(F)cc1	1486	1681	-5.5	6.5	1732	3.6
CN1/C(=C\C(=S)Nc2ccccc2)C(C)(C)c2ccccc21	1974*	1780	7.9	-1.4	1715	2.0
COc1ccc(OC)c(-c2csc(NC(=O)c3ccc4c(c3)OCO4)n2)c1	1482	1916	1.5	9.9	2559*	1.2
O=C(NCc1cccs1)C1CCCN1C(=O)Nc1ccc(Cl)cc1 (configuration not stated)	1747	2121	7.9	9.6	1570	2.8
COc1ccc2nc(C)cc(SCC(=O)Nc3c(C)cccc3C)c2c1	1994*	2033	-3.4	26.4*	2003	10.2
O=C(O)c1ccccc1-c1ccccc1C(=O)NCCCO	1582	·	4.1	-2.2	·	10.2
